# Compounds with a hit are over-represented: about 3.5% of the library has one in this group of screens.
# GPR151 ag: human GPR151 activation; activation, % at 11.2 µM; hit rate 1% among 650,000; Q8TDV0; PathHunter beta-arrestin GPR151 cells, luminescence; in the data active means activation above about 4.9%;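 further: 0% = median of compound wells and 100% = cells with positive control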
# Target sequence (Q8TDV0 whole entry, looked up): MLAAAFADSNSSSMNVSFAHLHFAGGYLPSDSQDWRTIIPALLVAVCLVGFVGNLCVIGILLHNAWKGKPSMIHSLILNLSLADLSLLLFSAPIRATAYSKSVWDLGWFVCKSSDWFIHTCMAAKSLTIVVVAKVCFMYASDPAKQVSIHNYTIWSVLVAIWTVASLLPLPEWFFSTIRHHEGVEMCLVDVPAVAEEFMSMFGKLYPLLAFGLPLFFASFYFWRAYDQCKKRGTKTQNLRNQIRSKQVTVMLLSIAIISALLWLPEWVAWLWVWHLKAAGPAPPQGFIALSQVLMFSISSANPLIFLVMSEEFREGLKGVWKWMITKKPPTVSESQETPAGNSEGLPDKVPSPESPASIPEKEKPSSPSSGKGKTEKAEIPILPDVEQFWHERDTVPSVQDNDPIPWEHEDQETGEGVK
# MITF inh: inhibitors of human MITF | AlphaScreen MITF homodimerization, bead proximity signal | inhibition, % at 2.6 µM | hit rate 0.91% among 650,000; in the data active means inhibition above about 50%;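 further: 0% = vehicle wells with protein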
# FBW7 act: human FBW7 E3 ligase activation, primary screen; Q969H0; AlphaScreen FBW7–phospho-cyclin E peptide binding, activator screen; normalized activity (activation), % at 26.1 µM; hit rate 0.13% among 650,000; AID 1259310; in the data active means normalized activity above about 1.9%;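 further: purified mutant Fbw7 with reduced substrate affinity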
# TEAD-YAP block: TEAD-YAP interaction inhibition; HEK-TIYL cells, TEAD-Gal4/YAP UAS-luciferase luminescence; inhibition, % at 9.12 µM; hit rate 1.4% among 640,000; in the data active means inhibition above about 32%;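 further: 0% = median of test compound wells and 100% = reference inhibitor wells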
# Numbers without * were called inactive.
SMILES,GPR151 ag,MITF inh,FBW7 act,TEAD-YAP block
Nc1c(N=Nc2ccc(-c3ccc(N=Nc4cc(S(=O)(=O)O)c5ccccc5c4N)cc3)cc2)cc(S(=O)(=O)O)c2ccccc12,-4,23,-1,2
CCCNc1nc(N2CCCC2CO)nc2c1ncn2-c1ccccc1 (stereo not given),2,8,0,37*
COc1cc(OC)c(OC)cc1/C=C1\N=C(c2cc(OC)c(OC)c(OC)c2)OC1=O,0,7,0,-5
NNC(=O)c1cc(-c2ccc(O)cc2)nc2ccc(Br)cc12,1,3,0,4
c1ccc(Nc2nc(NCc3nc4ccccc4[nH]3)c3ncn(-c4ccsc4)c3n2)nc1,1,11,0,78*
O=C(CCl)N(CC1=CCSC1)c1ccccc1,0,6,0,47*
Cc1nn(-c2ccc(F)cc2)c2ncc(C(=O)NCCCn3ccnc3)c(Cl)c12,-1,-9,0,65*
CC(=O)N(C1=C(N2CCCCC2)C(=O)c2ccccc2C1=O)c1ccccc1C,-2,14,0,36*
COc1ccc(CC(=O)Nc2cc(Nc3ccccc3C(=O)NC[C@H](O)C(=O)N(C)C)ccn2)cc1,0,27,0,-3
Cc1cc(CN2CCCCC2)cc(C)c1O,1,8,1,-8
O=C(CNCCCN1CCOCC1)Nc1ccc(N2CCCCC2)cc1,1,50,0,-2
CCc1ccc(C(=O)N/N=C/c2cc(Br)c(O)c(Br)c2O)nc1,-1,67*,-1,72*
Cc1ccc(OCC(=O)Nc2ccccn2)c(C)c1,-6,-1,0,96*
Oc1c(CN2CCOCC2)cc(Cl)c2cccnc12,-1,64*,0,50*
CCOc1ccc(S(=O)(=O)Nc2cc3c4c(oc3c3ccccc23)CCCC4)cc1,-1,-9,0,49*
CCCOCCOC(=O)c1[nH]c2c(c1C)C(=O)CC(c1ccccc1)C2 (stereo not given),1,-10,0,43*
COc1cc(-c2cn[nH]c2)cc2c(=O)[nH]c(C(N)c3cccc(Cl)c3)nc12 (stereo not given),3,13,0,49*
COc1ccc(Nc2ccnc3c(-c4ccc(N)cc4)cnn23)cn1,0,17,0,37*
CC(C)(C)c1ccc(C(=O)O/N=C(\N)c2ccccc2)cc1,0,-1,0,86*
CC(=O)c1ccc(OCC(O)COc2ccc(C(C)=O)cc2)cc1,3,-3,0,0
COC(=O)CN(c1cc(OC)ccc1OC)S(=O)(=O)c1ccc(C)cc1,2,3,0,44*
OCCNc1nc(-c2ccccc2)nc2c1ncn2-c1ccsc1,2,-3,0,42*
COc1ccc(-n2c(/C=C/c3cccc([N+](=O)[O-])c3)nc3ccccc3c2=O)cc1Cl,0,5,0,10
CCOC(=O)c1ccc(NC(=O)c2ccc(Br)c(S(=O)(=O)N3CCCCC3)c2)cc1,1,-6,0,49*
CCC(=O)Nc1nnc(SCc2cccc(Cl)c2)s1,0,0,0,-2
SMILES,GPR151 ag,MITF inh,FBW7 act,TEAD-YAP block
Cc1c(NC2=NC(C)(C)Cc3ccccc32)c(=O)n(-c2ccccc2)n1C,-2,-4,0,4
O=[N+]([O-])c1cc(C(F)(F)F)ccc1NCCNCCO,0,-7,0,12
CCCN(CCC)C(=O)C(CC)Sc1nc2n[nH]c(C)c2c(=N)n1-c1cccc(OC)c1 (stereo not given),1,10,0,50*
Cc1ccc(Nc2nc(-c3c(C)nc4sccn34)cs2)c(C)c1,1,-3,0,50*
CNC(=O)c1ccccc1Nc1cc(Nc2ccc3c(c2)CCC(=O)N3C)ncc1C(F)(F)F,-1,-2,0,78*
N#CC1=C(N)C(C#N)(C#N)C(c2ccccc2Cl)C2CN(Cc3ccccc3)CC=C12 (stereo not given),3,-7,0,5
O=C(O)c1ccc2nc(CCc3ccccc3)[nH]c2c1,-3,5,0,-4
CCCOC(=O)c1[nH]c2c(c1C)C(=O)CC(c1ccco1)C2 (stereo not given),1,-8,0,56*
CNC(=O)/C(C#N)=C/c1ccc(-c2ccc(Br)cc2)o1,-1,4,0,-62
CCOc1ccc(N2CNc3c(C(=O)OC)cnn3C2)cc1,0,-5,0,1
CNC(=O)c1ccccc1Nc1cc(Nc2ccc(-c3cncnc3)cc2)ncc1C(F)(F)F,1,8,0,32*
COc1ccc(S(N)(=O)=O)cc1C(=O)OCC(=O)Nc1cc(C)on1,2,3,0,-1
O=C1C(NC2CCCC2)=C(N2CCCCC2)C(=O)c2ccccc21,-2,11,0,86*
Cc1[nH]c2ccc(CNC(=O)Cn3c(C)nc4ccccc43)cc2c1C,0,13,0,50*
CCOc1ccc(NC(=O)CN2C(=O)C(C)SC(C)C2=O)cc1 (stereo not given),3,4,0,1
COc1ccc(OC)c(C(=O)c2oc3ccc(Br)cc3c2N)c1,-1,12,0,49*
COC(=O)c1ccc(Cl)cc1NC(=O)C1Cc2ccccc2C(=O)O1 (stereo not given),1,12,1,4
CCOc1cc(CN2CCN(Cc3cccc(C)c3)CC2)ccc1OC,-1,14,0,5
COc1ccc(O)c(CN2CCN(Cc3ccccc3OC)CC2)c1,-1,69*,0,-4
O=C(CSc1nc2ccccc2s1)NNC(=S)NC1CCCCC1,-1,17,0,4
COCCn1c(=NC(=O)Cc2ccccc2)sc2cc(OC)ccc21,0,-13,0,2
O=C(O)C1CSC(c2ccc(OCc3cccc(F)c3)cc2)N1 (stereo not given),-3,6,0,-26
C=CC(=O)Nc1ccc(Br)c(C)c1,-1,4,0,62*
CC(C)CNC(=O)c1cc(-c2ccc(O)cc2)on1,0,5,0,39*
Cc1ccc(C(=O)Nc2sc3c(c2C(N)=O)CCCCC3)o1,-4,-3,0,55*
SMILES,GPR151 ag,MITF inh,FBW7 act,TEAD-YAP block
CCOC(=O)/C(=C\N(C)C)C(=O)c1cc([N+](=O)[O-])c(Cl)cc1Cl,0,5,0,38*
O=C(O)CCN(Cc1ccc(Cl)cc1)S(=O)(=O)c1ccc(Br)cc1,1,14,2.1*,-2
COc1ccc(NC(=O)c2c(NC(=O)c3cccs3)sc3c2CCC(C)C3)cc1 (stereo not given),0,-13,0,-3
COc1ccc(OC)c(/C=C(\NC(=O)c2ccccc2)C(=O)N/N=C/c2cccc(O)c2)c1,-2,7,2.5*,-4
Cn1c(-c2ccccc2)cn2cc(-c3cccc([N+](=O)[O-])c3)nc12,-8,3,0,99*
COc1cc(C(=O)Oc2ccc3c(=O)c(Oc4ccc(C(C)(C)C)cc4)coc3c2)cc(OC)c1OC,-1,-6,0,80*
CC1(C)C(=O)Nc2ccccc2N1C(=O)CCl,0,-8,0,48*
COc1ccc(C2CC(=O)C3=C(C2)NC(C)=C(C(=O)OC(C)C)C3c2cccc(C)c2)cc1OC (stereo not given),-1,4,0,52*
COc1ccc(/C=C2/SC(=O)N(CCCC(=O)Nc3cccc(O)c3)C2=O)cc1,0,-3,0,66*
COc1ccc(CC(=O)Nc2cc(Nc3ccccc3NC(C)=O)c(C(F)(F)F)cn2)cc1,-1,16,0,67*

# High-throughput results as filed in PubChem BioAssay.
